LASV entry inh: inhibitors of Lassa virus binding or cell entry. AID 540256. Lassa virus pseudotype entry inhibition, cell reporter. Potency, µM (titrated, usually from 37.9 µM), inactives show at the top dose activity change, negative = inhibition, actives largely listed as inhibitors. hit rate 1.2% among 300,000; calls by dose curve; tested in HEK293 cells; further: potency means the concentration at half of the fitted maximal effect; nearly all actives have a fitted effect of over 50% in size
Pf growth 48h: P. falciparum growth inhibition at 48 hours (one generation). P. falciparum luciferase growth in erythrocytes, 48 h. Potency, µM (doses to about 28.7 µM), for the others: top-dose activity change, negative = inhibition, hits mostly inhibitors. hit rate 5.9% among 310,000. AID 504832; further: potency means the concentration at half of the fitted maximal effect
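Cell-based growth assay: transgenic P. falciparum expressing firefly luciferase, cultured in red cells within RPMI 1640 containing 0.5% w/v Albumax, 24 mM bicarbonate and gentamycin. A drop in luciferase activity indicates inhibition.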
HCMV antiviral: inhibitors of human cytomegalovirus; HFF cells, HCMV-luciferase reporter, 72 h; active compounds read low; activity change, negative = inhibition, % at 57.5 µM; hit rate 4.5% among 410,000; AID 1259415; in the data active means activity change below about -60%; inconclusive means no clear call, values can overlap the other calls; inactive means above about -39%
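Steps: HFFs plated, 16 h 37C; compounds added; HCMV-luciferase added to MOI 1 PFU/cell; 72 h 37C; OneGlo reagent, 5 min room temperature; luminescence read, normalized to controls.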
MARV entry inh: Marburg virus entry inhibition. hit rate 1.8% among 300,000. Potency, µM (highest dose often 37.8 µM), for inactives: top-dose activity change, negative = inhibition, most hits filed as inhibitors. Marburg virus pseudotyped entry inhibition, cell reporter. AID 540276; calls by dose curve; tested in HEK293 cells; further: potency means the concentration at half of the fitted maximal effect
Pf growth 96h: P. falciparum growth inhibition at 96 hours | Potency, µM (doses to about 28.7 µM), for inactives: top-dose activity change, negative = inhibition, actives largely listed as inhibitors | hit rate 6.9% among 320,000 | P. falciparum luciferase reporter growth, 96 h; further: potency means the concentration at half of the fitted maximal effect
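Readout is luminescence from an integrated firefly luciferase in P. falciparum. Red cells, 2% hematocrit and 0.05% parasitemia final, were cultured with compound through two parasite generations (96 hours) at 37 C, 5% CO2.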
HCV inhibitor: inhibitors of hepatitis C virus infection; hit rate 3.4% among 340,000; AID 651820; Huh7.5.1 HCVcc-Cre infection, luciferase reporter, 44 h; Potency, µM (highest dose often 41.8 µM), without a hit: at the top dose activity change, negative = inhibition, hits mostly inhibitors; further: potency means the concentration at half of the fitted maximal effect
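Whole-lifecycle infectious HCVcc-Cre system; cells 1,000/well, compound then virus (~0.5 moi) added 4 h after plating, 44 h culture. Luciferase read 15 sec following 15 min substrate incubation, room temp.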
* hit, by the source's call; ? = inconclusive; / = no result shown; [ ] = another dose, or the depositor's remark. The list is not random: actives were taken first. Their share in the collection is about 14%. Unless noted, the call rests on the fitted dose curve; in most records, active means well fitted inhibition curve with a large enough effect; inconclusive means small, poorly fitted or top-dose-only effect, or another doubt; inactive means no such curve, though single readings can be large or run the other way. On the % scale 0 is the no-effect control and ±100 the full control effect.

SMILES | LASV entry inh | Pf growth 48h | HCMV antiviral | MARV entry inh | Pf growth 96h | HCV inhibitor
CCc1ccc2[nH]c3nc(SCC(=O)NCC4CCCO4)nnc3c2c1 (stereo unspecified) | / | -2% | ? | ? | 0% | ?
COc1cc(-c2cc(OC)c3c(C)oc(C)c3c(=O)c2)ccc1O | -3% | ? | -2 | -5% | 3.7µM* | ?
CC1=C(C)CC(C(=O)NCc2cccc(Cl)c2)C(C(=O)O)C1 (stereo unspecified) | / | 10% | 6 | / | 13µM* | /
COc1cccc(/C=N/NC(=O)c2cccc3ccccc23)c1OC | ? | / | 105 | 2%[46.1 µM] | / | -26%
COc1ccc(C(=O)c2cnc3ccccc3c2-c2ccccc2)cc1 | 0% | ? | ? | ? | ? | 13µM*
COc1cc(CNCCCN2CCOCC2)cc(Br)c1OCC(=O)N1CCCCC1 | -13% | -3% | 24 | ? | 10% | ?
CNc1ccc(C(=O)N2CCN(S(=O)(=O)c3ccc4c(c3)OCCCO4)CC2)cc1[N+](=O)[O-] | / | ? | -14 | / | 12µM* | ?
CCOC(=O)c1c(-c2ccccc2)nc2ccccn12 | ? | 0% | -63* | 3% | 38% | -7%
c1ccc2c(c1)ccn1c(Cc3ccsc3)c(C3CCCCC3)nc21 | / | / | 20 | / | / | /
O=C(c1ccccc1)c1ccccc1 | / | 8% | 34 | / | 6% | -3%
Cc1cc2c(C(C)C)c(O)c(O)c(C=O)c2c(O)c1-c1c(C)cc2c(C(C)C)c(O)c(O)c(C=O)c2c1O | 7.1µM* | 13µM* | / | 10µM* | 5.2µM* | ?
CCC(C)(C)NC(=O)C(c1ccc(C)cc1)N(Cc1ccco1)C(=O)Cn1nnc2ccccc21 (stereo unspecified) | 0% | ? | -3 | ? | 74% | -19%
Cc1ccc(CNC(=O)CSc2nc3ccsc3c(=O)n2Cc2ccccc2F)cc1 | 28%[46.1 µM] | / | 93 | / | / | /
COc1ccc(NC(=O)CN(C)C(=O)CSC(c2ccccc2)c2ccccc2)cc1 | / | ? | ? | / | ? | 13µM*
CC(C)NC(=O)c1ccc(-n2c(-c3ccccc3)cc3c2CCCCC3)cc1 | 17%[46.1 µM] | / | ? | / | / | /
Cn1cc([N+](=O)[O-])c(C(=O)Nc2cc(Oc3ccccc3)cc([N+](=O)[O-])c2)n1 | ? | 18% | -99* | ? | ? | ?
C1=C2C[N+]3(CCCC3)CC2Cc2ccc3ccccc3c21 (stereo unspecified) | 0% | / | -65* | ? | 0.74µM* | ?
CCOC(=O)C(NC(=O)c1ccccc1)(OCc1ccccc1)C(F)(F)F (stereo unspecified) | 3% | 14% | -33 | ? | -8% | -4%
NC(c1csc(Nc2nncc3ccccc23)n1)C1CCCCC1 (stereo unspecified) | / | / | 15 | / | / | /
CC(=O)[C@H]1CC[C@H]2[C@@H]3CCC4=CC(=O)CC[C@]4(C)[C@H]3[C@H](O)C[C@]12C | -8% | 8% | -19 | -2% | -23% | 2%[8.37 µM]
COCCn1c(C)cc(C(=O)COc2ccc(C)nc2[N+](=O)[O-])c1C | / | 26% | -94* | / | 6% | -18%
COc1ccc(-c2c(C)nn3c(-c4ccccc4)cc(C)nc23)cc1OC | -1%[46.1 µM] | / | -17 | -2%[46.1 µM] | / | /
c1ccc(-c2csc(Nc3cccnc3)n2)nc1 | 24% | 96% | 54 | 6% | 24% | 10µM*
O=C1C=C(Nc2cccc3cccnc23)c2ccccc2C1=O | 0%[46.1 µM] | 2.1µM* | -75* | ? | 211% | ?
Cc1csc(=Nc2cccnc2)n1CC1CCCCC1 | 5% | ? | 14 | ? | ? | 23%
SMILES | LASV entry inh | Pf growth 48h | HCMV antiviral | MARV entry inh | Pf growth 96h | HCV inhibitor
Cc1[nH]c2ccccc2c1C1N2CC3(C)CN1CC(C)(C2)C3=O (stereo unspecified) | -9%[46.1 µM] | / | 1 | 26%[46.1 µM] | / | /
CCOc1ccc(NC(=O)COC(=O)c2c[nH]c3ccccc23)cc1 | / | / | 38 | / | / | /
CC(=O)Nc1ccc(Nc2nc(C)c([N+](=O)[O-])c(Nc3ccccc3)n2)cc1 | ? | ? | -22 | ? | ? | ?
CC(C)NC(=O)C1C(c2ccc(C(F)(F)F)cc2)=Nc2ccccc2N1C(=O)c1cccc2ccccc12 (stereo unspecified) | / | / | 39 | / | / | /
CCCCNC(=O)C1C2C=CC3(CN(Cc4ccc(C)cc4)C(=O)C13)O2 (stereo unspecified) | 0% | 1% | 2 | 5% | 10µM* | 20%
N#CCn1cc(/C=N/NC(=O)c2cc3c(ccc4ccccc43)o2)c2ccccc21 | / | 9.3µM* | -39 | / | 12µM* | ?
Clc1ccc(OCc2nn3c(-c4ccco4)nnc3s2)cc1 | 2% | 15µM* | 45 | -28% | -23% | -1%
COC(=O)[C@@H]1CC[C@H](C)[C@@H](c2ccc(C)cc2)N1C(=O)c1ccc(/C=N/OCC[C@@H]2C=C[C@H](OC(C)=O)[C@@H](COC(C)=O)O2)cc1 | 3% | ? | / | 4% | 10µM* | 6%[8.37 µM]
CCNC(=O)C1(C)CCN(C(=O)C(c2ccccc2)c2ccccc2)C1 (stereo unspecified) | / | / | -10 | / | / | /
Cc1cccc(NC(=O)Cn2c(=O)n(Cc3ccccc3)c(=O)c3oc4ccccc4c32)c1C | 0%[46.1 µM] | / | 3 | / | / | /
c1ccc(COc2ncnc3c2ncn3CCCN2CCN(c3ccccn3)CC2)cc1 | / | / | 3 | / | / | -21%[8.37 µM]
Cc1cccc(-n2c(N)c(C(=O)NCCN3CCOCC3)c3nc4ccccc4nc32)c1 | ? | / | 9 | ? | 9.3µM* | ?
COc1ccc(-c2nc3cc(NC(=O)Cc4ccc(Cl)cc4)ccc3o2)cc1OC | ? | / | -94* | / | / | /
Cc1cc(=O)oc2cc(OC(C)C(=O)Nc3ccc(N4CCCCC4)cc3)ccc12 (stereo unspecified) | -1% | ? | -22 | 1% | 8% | /
Oc1ccccc1C1NCc2ccccc2-n2cccc21 (stereo unspecified) | -23%[46.1 µM] | 13µM* | 17 | ? | 26% | -15%
